Assay results as given in the supplement of paper PMC7669877.
± gives the uncertainty stated by the source.

test system: Candidatus Liberibacter solanacearum in potato hairy roots; test: relative CLso titer (% of untreated control); higher = less inhibition of bacterial titer; settings: 10 µM; 72 h
Description: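 Primary screen of ~220 Spectrum collection (MicroSource) compounds at 10 µM (0.1% DMSO) on Candidatus Liberibacter solanacearum-infected potato hairy roots in multi-well plates (Gamborg B-5 medium, vacuum infiltrated, 21 °C, dark, 72 h). CLso titer was measured by qPCR of 16S rDNA normalised to potato RPL2 (2^-ddCq), pairwise-standardised against untreated controls, averaged over two biological replicates and expressed as % of untreated.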

Question: N=C(NCCCCCCNC(=N)NC(=N)Nc1ccc(Cl)cc1)NC(=N)Nc1ccc(Cl)cc1 was tested. Which “relative CLso titer” value did it give?
Answer: The value was 89.5 ± 36%.

Question: How did the “relative CLso titer” value turn out when CO[C@@]1(NC(=O)C2SC(=C(C(N)=O)C(=O)O)S2)C(=O)N2C(C(=O)O)=C(CSc3nnnn3C)CS[C@@H]21 (stereo not given in full) was run?
Answer: Its value is 138 ± 17%.

Question: CCCN(CCC)C(=O)C(CCC(=O)O)NC(=O)c1ccccc1 (stereo not given) was tested. Which “relative CLso titer” value did it give?
Answer: Its value is 52.8 ± 27%.

Question: Which “relative CLso titer” value does the source give for NC12CC3CC(CC(C3)C1)C2 here?
Answer: Its value is 42.5 ± 3.2%.

Question: For C=C1c2cccc(O)c2C(=O)C2=C(O)[C@]3(O)C(=O)C(C(N)=O)=C(O)[C@@H](N(C)C)[C@@H]3[C@@H](O)[C@H]12, which “relative CLso titer” value is on record?
Answer: The value was 79.1 ± 26%.

Question: How did the “relative CLso titer” value turn out when CN1CCN(CC(=O)N2c3ccccc3C(=O)Nc3cccnc32)CC1 was run?
Answer: Its value is 56.9 ± 5.4%.

Question: With Cc1onc(-c2ccccc2Cl)c1C(=O)N[C@@H]1C(=O)N2[C@@H]1SC(C)(C)[C@@H]2C(=O)O as the compound, how does the “relative CLso titer” value read?
Answer: The value was 46.2 ± 1.5%.

Question: With N[C@@H]1CONC1=O as the compound, how does the “relative CLso titer” value read?
Answer: Its value is 177 ± 11%.

Question: O=C(O)P(=O)(O)O was tested. Which “relative CLso titer” value did it give?
Answer: The value was 165 ± 29%.

Question: Cc1cccc(Nc2ccccc2C(=O)O)c1C was tested. Which “relative CLso titer” value did it give?
Answer: Its value is 98.7 ± 20%.

Question: Cc1cc(C2CCCCC2)n(O)c(=O)c1 was tested. Which “relative CLso titer” value did it give?
Answer: The value was 44.1 ± 7.6%.

Question: For C[C@@H]1C[C@H]2[C@@H]3CCC4=CC(=O)C=C[C@]4(C)[C@@]3(F)[C@@H](O)C[C@]2(C)[C@@]1(O)C(=O)CO, which “relative CLso titer” value is on record?
Answer: The value was 196 ± 16%.

Question: Which “relative CLso titer” value does the source give for C[C@H]1O[C@@H](O[C@H]2[C@@H](O)C[C@H](O[C@H]3[C@@H](O)C[C@H](O[C@H]4CC[C@@]5(C)[C@H](CC[C@@H]6[C@@H]5C[C@@H](O)[C@]5(C)[C@@H](C7=CC(=O)OC7)CC[C@]65O)C4)O[C@@H]3C)O[C@@H]2C)C[C@H](O)[C@@H]1O here?
Answer: Its value is 86.7 ± 7.9%.

Question: With CCCCNc1cc(C(=O)O)cc(S(N)(=O)=O)c1Oc1ccccc1 as the compound, how does the “relative CLso titer” value read?
Answer: Its value is 105 ± 14%.

Question: Cn1c(=O)c2c(ncn2CC(O)CO)n(C)c1=O (stereo not given) was tested. Which “relative CLso titer” value did it give?
Answer: The value was 128 ± 10%.

Question: With NS(=O)(=O)c1cc2c(cc1Cl)N=CNS2(=O)=O as the compound, how does the “relative CLso titer” value read?
Answer: The value was 31 ± 2.7%.

Question: Which “relative CLso titer” value does the source give for C[C@@H](O[C@H]1OCCN(Cc2n[nH]c(=O)[nH]2)[C@H]1c1ccc(F)cc1)c1cc(C(F)(F)F)cc(C(F)(F)F)c1 here?
Answer: Its value is 117 ± 51%.

Question: With COc1ccc(CNc2nc(N3CCC[C@H]3CO)ncc2C(=O)NCc2ncccn2)cc1Cl as the compound, how does the “relative CLso titer” value read?
Answer: The value was 110 ± 46%.

Question: CCOC(=O)CCC(=O)O[C@H]1[C@H](O[C@@H]2[C@@H](C)[C@H](O[C@H]3C[C@@](C)(OC)[C@@H](O)[C@H](C)O3)[C@@H](C)C(=O)O[C@H](CC)[C@@](C)(O)[C@H](O)[C@@H](C)C(=O)[C@H](C)C[C@@]2(C)O)O[C@H](C)C[C@@H]1N(C)C was tested. Which “relative CLso titer” value did it give?
Answer: The value was 169 ± 3.5%.

Question: How did the “relative CLso titer” value turn out when Cn1nnnc1SCC1=C(C(=O)O)N2C(=O)[C@@H](NC(=O)[C@H](OC=O)c3ccccc3)[C@H]2SC1 was run?
Answer: Its value is 86.7 ± 26%.

Question: For CCN(CC)CCOC(=O)C1(C2CCCCC2)CCCCC1, which “relative CLso titer” value is on record?
Answer: The value was 90.3 ± 40%.

Question: How did the “relative CLso titer” value turn out when CCC[C@@H]1C[C@@H](C(=O)N[C@@H]([C@H]2O[C@H](SC)[C@H](O)[C@@H](O)[C@H]2O)[C@H](C)Cl)N(C)C1 was run?
Answer: The value was 80.1 ± 32%.

Question: For Nc1ccc(C(=O)O)cc1, which “relative CLso titer” value is on record?
Answer: The value was 67.7 ± 7.7%.

Question: CC1=C(/C=C/C(C)=C/C=C/C(C)=C\C(=O)O)C(C)(C)CCC1 was tested. Which “relative CLso titer” value did it give?
Answer: The value was 80.8 ± 13%.

Question: For CS(=O)(=O)OCCCCOS(C)(=O)=O, which “relative CLso titer” value is on record?
Answer: Its value is 66.9 ± 7.5%.

Question: Which “relative CLso titer” value does the source give for Cc1cn([C@H]2C[C@H](N=[N+]=[N-])[C@@H](CO)O2)c(=O)[nH]c1=O here?
Answer: Its value is 52.6 ± 7.3%.

Question: For CC(C)(Sc1cc(C(C)(C)C)c(O)c(C(C)(C)C)c1)Sc1cc(C(C)(C)C)c(O)c(C(C)(C)C)c1, which “relative CLso titer” value is on record?
Answer: Its value is 102 ± 13%.

Question: With COc1cc(NS(=O)(=O)c2ccc(N)cc2)ncn1 as the compound, how does the “relative CLso titer” value read?
Answer: Its value is 60.3 ± 11%.

Question: Which “relative CLso titer” value does the source give for COc1cnc(NS(=O)(=O)c2ccc(N)cc2)nc1 here?
Answer: Its value is 119 ± 37%.

Question: With N=C(N)NC(=O)c1nc(Cl)c(N)nc1N as the compound, how does the “relative CLso titer” value read?
Answer: Its value is 54.7 ± 1.4%.

Question: How did the “relative CLso titer” value turn out when CN(C)CC[C@@H](c1ccc(Cl)cc1)c1ccccn1 was run?
Answer: Its value is 48.1 ± 3.8%.

Question: Which “relative CLso titer” value does the source give for CCN(CC)C(=O)[C@@]1(c2ccccc2)C[C@H]1CN here?
Answer: The value was 48.9 ± 6%.

Question: With CN(C)CCC=C1c2ccccc2COc2ccccc21 as the compound, how does the “relative CLso titer” value read?
Answer: Its value is 88.8 ± 1.1%.

Question: Which “relative CLso titer” value does the source give for Cn1c(=O)c2c(ncn2C)n(C)c1=O here?
Answer: The value was 42.2 ± 4.3%.

Question: How did the “relative CLso titer” value turn out when CCOC(=O)[C@H](CCc1ccccc1)N[C@@H](C)C(=O)N1CCC[C@H]1C(=O)O was run?
Answer: The value was 135 ± 34%.

Question: COC(=O)Nc1nc2cc(C(=O)c3ccccc3)ccc2[nH]1 was tested. Which “relative CLso titer” value did it give?
Answer: The value was 84 ± 10%.

Question: Which “relative CLso titer” value does the source give for CC1=C(C(=O)O)N2C(=O)[C@@H](NC(=O)[C@H](N)c3ccc(O)cc3)[C@H]2SC1 here?
Answer: Its value is 49.7 ± 6.2%.

Question: With Oc1ncnc2[nH]ncc12 as the compound, how does the “relative CLso titer” value read?
Answer: Its value is 82.5 ± 30%.

Question: For CC(=O)OCC1=C(C(=O)O)N2C(=O)[C@@H](NC(=O)CSc3ccncc3)[C@H]2SC1, which “relative CLso titer” value is on record?
Answer: The value was 70.6 ± 0.88%.

Question: With Nc1ccc(C(=O)O)c(O)c1 as the compound, how does the “relative CLso titer” value read?
Answer: Its value is 73 ± 16%.
